KB-3-1 tox: qHTS assay for MDR1-selective chemotherapeutics: Primary screen using the parental adenocarcinoma cell KB-3-1. KB-3-1 viability, CellTiter-Glo ATP luminescence, 72 h. Potency, µM (series often up to 46.1 µM), most hits filed as cytotoxic. 400,000 compounds, 1.4% hits. AID 1347075, 2019; note: nearly all actives have a fitted effect of over 60% in size
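Parental KB-3-1 adenocarcinoma cells in phenol-red-free DMEM with 10% FBS were pin-treated with compounds at several concentrations, incubated 72 h at 37 °C, and viability read by CellTiter-Glo luminescence; concentration-effect curves were fitted after normalization.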
KB-V1 MDR tox: qHTS assay for MDR1-selective chemotherapeutics: Primary screen using the drug-selected MDR subline cells KB-V1; KB-V1 MDR cells viability, CellTiter-Glo, 72 h; 400,000 compounds, 3.4% hits; Potency, µM (top dose mostly 46.1 µM), most hits filed as cytotoxic; AID 1347076, 2019; note: nearly all actives have a fitted effect of over 60% in size
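Compound-treated KB-V1 multidrug-resistant cells, 72 h, 37 degrees C; viability by CellTiter-Glo. Fitted qHTS curves give the values.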
HT1080NT lethal: qHTS for induction of synthetic lethality in tumor cells producing 2HG: qHTS for the HT-1080-NT fibrosarcoma cell line | 360,000 compounds, 1.6% hits | HT-1080-NT fibrosarcoma viability, CellTiter-Glo ATP luminescence, 48 h | Potency, µM (series often up to 46.1 µM), for inactives: at the top dose activity, negative = less viability, hits mostly cytotoxic | AID 686970, 2013;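 note: NT is the 2HG producing partner of a matched IDH1 knockdown line; 0% = DMSO-treated cells and -100% = media-only wells without cells; nearly all actives have a fitted effect of over 55% in size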
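A 48-hour cytotoxicity screen used HT-1080-NT cells plated 2 hours before compound delivery. ATP-based CellTiter-Glo luminescence measured viability, normalized to DMSO and no-cell controls.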
TDP1 cell noCPT: qHTS for Inhibitors of human tyrosyl-DNA phosphodiesterase 1 (TDP1): qHTS in cells in absence of CPT; DT40 Tdp1-/- hTDP1 cells, no CPT, ATP luminescence, 48 h; Potency, µM (titrated, usually from 46.2 µM), inactives show at the highest dose activity change, negative = growth inhibition, actives largely listed as inhibitors; 420,000 compounds, 15% hits; AID 686978, 2013; note: nearly all actives have a fitted effect of over 55% in size
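Readout: luminescence from CellTiter-Glo after 30 min in the dark at RT. Cells: DT40 Tdp1-/- with stable hTDP1, 400/well. Exposure: compounds alone, ≥48 hr, 37 °C.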
TDP1 cell CPT: qHTS for Inhibitors of human tyrosyl-DNA phosphodiesterase 1 (TDP1): qHTS in cells in presence of CPT | chicken DT40 Tdp1-/-;hTDP1 cells + 20 nM CPT, ATP luminescence, 48 h | Potency, µM (highest dose often 46.2 µM), for inactives: top-dose activity change, negative = growth inhibition, hits mostly inhibitors | 420,000 compounds, 12% hits | AID 686979, 2013; note: nearly all actives have a fitted effect of over 55% in size
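Chicken DT40 Tdp1-/- cells complemented with human TDP1, 400 cells/well, exposed to compounds plus 20 nM camptothecin for at least 48 h at 37 C; viability read as ATP content by CellTiter-Glo luminescence.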
HT1080 IDH1KD tx: qHTS for induction of synthetic lethality in tumor cells producing 2HG: qHTS for the HT-1080-IDH1KD cell line; HT-1080 IDH1 knockdown viability, ATP luminescence, 48 h; Potency, µM (series often up to 46.1 µM), for the others: at the highest dose activity, negative = toxicity, usual class: cytotoxic; 360,000 compounds, 2% hits;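 note: 0% = DMSO wells and -100% = cell-free medium wells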
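Assay cells: HT-1080 with IDH1 knockdown, 750 per well, RPMI/5% FBS. Exposure: 48 h at 37 °C following 2 h pre-incubation. Read: CellTiter-Glo luminescence; fitted concentration-response, curve class assigned.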
Numbers without * were called inactive; i = inactive; ? = inconclusive; / = not tested or not shown. Sampled rows, rich in hits. Any-hit rate of the full collection: about 19%. Calls come from the whole dose curve; as a rule, active = well fitted curve in the direction sought with a large enough effect; inconclusive = small, poorly fitted or top-dose-only effect, or another doubt; inactive = no such curve, though single readings can be large; an effect the other way counts as inactive or inconclusive. Unless noted, % is set by controls: 0 for no effect and ±100 for the full control effect; potency is the fitted concentration of half-maximal effect.

SMILES	KB-3-1 tox	KB-V1 MDR tox	HT1080NT lethal	TDP1 cell noCPT	TDP1 cell CPT	HT1080 IDH1KD tx
CN(C(=O)c1cccc(NC(=O)Cc2cccc(NC(=O)C3CCN(C(=O)CCc4ccccc4)CC3)c2)c1)C1CC1	i	i	1.1%	23.1µM*	-96.2%	-5.5%
CC1CN(S(=O)(=O)c2cccc(C(=O)NN3CCN(C)CC3)c2)CC(C)O1 (stereo unspecified)	i	i	16.8%	8.7%	0.8%	7.7%
Cc1ccc(CS(=O)(=O)Cc2ccc(C(=O)NCc3ccco3)o2)cc1	i	?	-2.3%	-21.1%	-24.0%	-5.8%
CC1(C)CCCN(C(=O)c2coc(=O)c(Br)c2)C1	i	i	-4.4%	0.82µM*	0.92µM*	-12.4%
Cc1cc(C)c(C)c(OCCOCCNCc2ccccc2)c1	i	14.6µM*	-16.6%	18.4µM*	?	-10.4%
COC(=O)N/N=C/c1cccnc1	i	i	?	-8.9%	-6.5%	20.4%
Cc1cc(Cl)ccc1C(O)c1ncc(-c2cccc(C(F)(F)F)c2)[nH]1 (stereo unspecified)	i	i	?	?	?	?
COc1ccc(OC)c(CCNC(=O)Cn2cccc2C(=O)c2ccccc2C)c1	i	i	?	8.2µM*	?	9.8%
O=C(NNC(=O)c1ccccc1O)c1ccc(S(=O)(=O)Nc2ccccc2)cc1	?	?	-13.9%	16.4µM*	?	-18.6%
CC(=O)NCCc1c(C)n(Cc2ccccc2)c2ccccc12	i	i	-1.2%	-16.9%	6.9%	-1.0%
COc1cc(Nc2nc(SCc3ccccc3F)nc3ccccc23)cc(OC)c1	/	/	/	18.4µM*	?	/
CC1CCN(C(=O)CSc2nnc(CN3CCOCC3)n2-c2ccccc2)CC1	i	?	13.4%	-12.8%	-35.8%	-2.5%
CC(NC(=O)c1cc(COc2ccc3ncccc3c2)on1)c1ccc(F)cc1 (stereo unspecified)	?	i	-22.2%	3.66µM*	6.51µM*	?
Cc1cc(C)cc(OCC(=O)OCC(=O)N2CCc3ccccc32)c1	i	i	7.4%	13.3%	-1.3%	7.5%
O=C(c1ccc(S(=O)(=O)Nc2ccc(F)cc2)cc1)N1CCN(C(=O)c2ccco2)CC1	i	i	-8.2%	11.6µM*	13µM*	?
CCOC(=O)C1(CC2CC2)CCN(Cc2ccc3cccc(F)c3n2)CC1	i	?	5.3%	16.4µM*	20.6µM*	-7.0%
Cn1c2ccccc2c(=O)c2c(=O)n(C3CCCCC3)c(-c3cccs3)nc21	?	11.6µM*	1.6%	?	?	-12.2%
O=C(Nc1ccc(F)c(Cl)c1)Nc1csc2ccccc12	?	11.6µM*	9.2µM*	3.66µM*	5.17µM*	6.51µM*
O=C(NCc1ccco1)c1cccc2c(-c3ccc(F)c(F)c3)coc12	i	i	-2.5%	?	?	-1.0%
O=C(Nc1ccc(C(F)(F)F)cc1)c1cc(S(=O)(=O)NC2CCCCC2)ccc1F	i	?	/	18.4µM*	13µM*	/
O=C(O)C1CSC(CCc2ccccc2)N1 (stereo unspecified)	i	?	10.2%	-1.8%	2.4%	6.9%
COC(=O)C(=Cc1ccccc1[N+](=O)[O-])C(=O)OC	i	i	?	11.6µM*	8.2µM*	0.0%
COc1ccc(CN2C(=O)C(CC(=O)NCCc3ccccn3)CC(C(=O)N(C(C)C)C(C)C)=C2C)cc1 (stereo unspecified)	i	i	8.6%	?	?	5.5%
